Assay results published in PubChem BioAssay (NCI).
This is part of a sample that, as a whole, favours compounds with a hit. Of some 79,000 tested, about 15% had one in any assay. A number with no mark means an inactive call. Calls of active or inactive are those of the source. Cut-off read from the data, not from the text of the source: active = growth inhibition above about 70%; inactive = the rest.

Experiment: NCI Yeast Anticancer Drug Screen. Data for the mec2-1 strain (AID 157)
Conditions: S. cerevisiae mec2-1 strain, active compounds read high
Experimental: Growth inhibition of yeast strains with defined genetic alterations is measured as a screen for potential anti-cancer activity. Selected strains with alterations in DNA damage repair or cell cycle control were exposed to compounds and growth inhibition was measured relative to vehicle treated controls. The strain used in this assay is mec2-1

[1] = at 5.0 µM (retest, dose inferred, filed as 0.5)
[2] = at 50.0 µM (retest, dose inferred, filed as 5.0)

SMILES | growth inhibition [1] | growth inhibition [2] | growth inhibition (at 50.0 µM)
CCCN(CCC)C(=S)N/N=C(/C)c1ccccc1O | -29% | 98% (active) | 85.7% (active)
O=C1SCCN1/N=C/c1ccc([N+](=O)[O-])o1 | 13% | 82% (active) | 65.3%
CCCCCCCCCCCCCC(=O)N1CCOCC1 | -3% | 100% (active) | 99.7% (active)
ON=C1c2ccccc2-c2ccccc21 | 2% | 21% | -3.05%
CCCCCCCCC(C)c1ccccc1O (configuration not stated) | -53% | 98% (active) | 99.7% (active)
CC(C)(CN1CCCCC1)C(=O)CC(SCCS(=O)(=O)O)c1ccc(Cl)cc1 (configuration not stated) | -4% | 91% (active) | 3.7%
CCCCCCCCCCCCCCCCCC(=O)OCC(COC(=O)CCCN)OC(=O)CCCN (configuration not stated) | 9% | 99% (active) | 97.5% (active)
CNc1ccc2c(c1)c1ccccc1n2C | 2% | -67% | 4.2%
CCC(CCCN(CC)CCc1ccccc1)OC(=O)c1cc(OC)c(OC)c(OC)c1 (configuration not stated) | -10% | 6% | 27.2%
Clc1ccc2nc3c(c(N4CCOCC4)c2c1)CCCC3 | 92% (active) | 99% (active) | 99.3% (active)
CNC(=N)c1ccc(NC(=N)c2ccc(NC(=O)c3ccc(C(=O)Nc4ccc(C(=N)Nc5ccc(C(=N)NC)cc5)cc4)cc3)cc2)cc1 | 81% (active) | 57% | 51%
COc1ccc(CC[N+]2(C)COc3cc4oc(=O)cc(C)c4cc3C2)cc1OC (configuration not stated) | 0% | -14% | -33.5%
N#[N+]c1ccc2c(S(=O)(=O)Oc3ccc(C(=O)c4ccccc4)c(OS(=O)(=O)c4cccc5c([O-])c([N+]#N)ccc45)c3)cccc2c1[O-] | -7% | 33% | 85.3% (active)
O=CNNC(=O)Nc1ccc(Cl)cc1 | 10% | 14% | -3.75%
